Screening results: PubChem, several laboratories
The list is not random: actives were taken first. Their share in the collection is about 12%.
ROMK mod: modulators of human ROMK potassium channel; Tet-inducible ROMK, thallium flux fluorescence; actives lie on both sides; P48048; 2% of 130,000 active; AID 1918; B-score at 10 µM;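 active = signal ratio slope over the read window, or its plate-corrected B-score, at least 3 SD from the plate mean, either direction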;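 also: B-score of the F/F0 ratio slope over 7 to 12 s after thallium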
Ins promoter up: MIN6 insulin promoter up-regulation; MIN6 insulin promoter-GFP reporter, high-content imaging; stronger effect = higher value; 0.3% of 190,000 active; z-score at 5 µM;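 active = z-score above 3 at 5 µM with at least 500 cells counted in the well; inconclusive = wells under 500 cells, flagged as cytotoxic or low count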
WT yeast gro inh: growth inhibition of WT yeast, mitochondrial fusion screen. 2.1% of 190,000 active. mitochondrial fusion phenotypic screen, WT strain. inhibition, % at 10 µM; in the data active = inhibition above about 58%; tested in S. cerevisiae
KCC2 mod: modulates chloride dependent transport by human KCC2 | 2.2% of 190,000 active | KCC2 cells, thallium flux FluoZin-2 fluorescence | AID 1456 | B-score of Tl+ flux slope (higher = more flux/activation; lower = inhibition) at 10 µM | Q9H2X9;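 active = thallium flux slope and its plate-corrected score both differing from the plate sample mean at a set confidence after two filtering rounds, in either direction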;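 also: slope of fluorescence scaled to starting intensity during 10 to 20 s after thallium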
Target sequence (Q9H2X9 whole entry, looked up): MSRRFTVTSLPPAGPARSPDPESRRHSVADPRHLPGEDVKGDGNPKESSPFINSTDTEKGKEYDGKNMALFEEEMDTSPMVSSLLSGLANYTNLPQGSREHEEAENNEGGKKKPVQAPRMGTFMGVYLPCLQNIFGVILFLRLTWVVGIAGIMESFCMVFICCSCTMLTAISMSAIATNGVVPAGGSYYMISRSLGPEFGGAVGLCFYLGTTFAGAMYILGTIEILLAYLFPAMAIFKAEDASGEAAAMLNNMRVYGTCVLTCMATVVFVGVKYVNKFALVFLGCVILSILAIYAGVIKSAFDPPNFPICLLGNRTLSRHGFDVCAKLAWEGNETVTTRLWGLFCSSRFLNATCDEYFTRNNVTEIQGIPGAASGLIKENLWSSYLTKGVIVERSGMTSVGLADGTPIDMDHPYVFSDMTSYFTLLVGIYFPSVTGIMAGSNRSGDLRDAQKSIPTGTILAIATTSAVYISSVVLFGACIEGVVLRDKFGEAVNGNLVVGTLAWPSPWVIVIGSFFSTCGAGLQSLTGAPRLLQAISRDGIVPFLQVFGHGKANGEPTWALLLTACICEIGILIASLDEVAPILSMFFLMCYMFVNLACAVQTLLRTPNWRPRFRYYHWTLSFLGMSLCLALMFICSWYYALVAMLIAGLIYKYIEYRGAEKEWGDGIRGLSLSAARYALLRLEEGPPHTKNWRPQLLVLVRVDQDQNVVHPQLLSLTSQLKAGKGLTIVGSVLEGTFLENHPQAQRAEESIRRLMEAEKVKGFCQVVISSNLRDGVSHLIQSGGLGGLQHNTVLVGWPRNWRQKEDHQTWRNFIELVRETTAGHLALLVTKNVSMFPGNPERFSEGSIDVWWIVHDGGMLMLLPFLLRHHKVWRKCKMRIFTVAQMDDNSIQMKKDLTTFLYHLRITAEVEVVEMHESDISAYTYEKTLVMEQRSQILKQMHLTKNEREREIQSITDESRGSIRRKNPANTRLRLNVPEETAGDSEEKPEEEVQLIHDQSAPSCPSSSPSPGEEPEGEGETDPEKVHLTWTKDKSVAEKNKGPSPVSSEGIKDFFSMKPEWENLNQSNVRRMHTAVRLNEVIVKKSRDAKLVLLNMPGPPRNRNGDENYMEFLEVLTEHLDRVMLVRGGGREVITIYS
Lmaj promast: inhibitors of Leishmania major promastigote growth; Leishmania major promastigotes, resazurin fluorescence viability; inhibition, % at 10 µM; 9% of 200,000 active; in the data active = inhibition above about 50%;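 also: promastigotes grown with compound for 44 hours at 28 °C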
INS promoter inh: TRM-6 insulin promoter activity inhibition; TRM-6 cells (human fetal islet line), insulin promoter-eGFP reporter, imaging; reporter expression induced with tamoxifen; inhibition, % at 2 µM; 0.9% of 130,000 active;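 active = inhibition above the mean plus 3 SD, with well images judged a real hit on visual review, cut at about 60% in these data, passing the limit was not always enough; inconclusive = inhibition over the cutoff but images rejected on review; inactive = inhibition not above the cutoff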
ROMK hit retest: confirmation of human ROMK potassium channel modulators; shares compounds with ROMK mod; normalized thallium flux (F/F0 slope) at 10 µM; 54% of 3,000 active; ROMK thallium flux, fluorescence ratio; stronger effect = lower value;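 active = Flux at 10 µM at least 3 SD below or above vehicle control mean in one or both replicates; inconclusive = no clear call, values can overlap the other calls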
Starred values were filed as active, the others as inactive; u = inconclusive; x = not tested or not shown.

SMILES	ROMK mod	Ins promoter up	WT yeast gro inh	KCC2 mod	Lmaj promast	INS promoter inh	ROMK hit retest
O=C(CSc1nnc(Cn2c(=O)sc3ccccc32)n1CCc1ccccc1)N1CCCC1	x	-0.14	13.9	0.63	-1.4	x	0.0777
O=C(O)COc1ccc(Br)cc1/C=N/O	x	0.91	-4.3	0.0905	-6.5	50.0	x
C=CCNc1nc(-c2ccc(O)c(C(N)=O)c2)cs1	0.597	0.1	4.3	x	33.0	10.3	0.0822
c1ccc2nc(N3CCCC3)c(N3CCCC3)nc2c1	-0.613	0.46	2.2	0.0447	-2.0	x	x
CCCNC(=O)c1cc(-c2ccc(Br)cc2)on1	x	-0.69	11.4	-0.653	1.1	x	0.0804
COc1cc(/C=C(\C#N)C(N)=O)ccc1OS(=O)(=O)c1ccc(C)cc1	x	-0.25	0.3	0.425	0.6	38.8	0.0415*
N=c1c2c(-c3ccccc3)c(-c3ccccc3)n(Cc3ccccc3)c2ncn1CCCn1ccnc1	-4.41*	-0.08	-3.4	1.9	100.4*	x	0.0496*
CCOC(=O)N1CCC(N2C(=O)c3ccccc3C2Nc2cc(OC)c(OC)c(OC)c2)CC1 (stereo not given)	x	-0.54	7.7	0.0336	0.9	x	x
CN1C(=O)/C(=C/C=C2\SCCN2C)SC1=S	-2.96*	2.58	-9.3	-0.321	-5.8	-40.0	0.0571*
CC(=O)Nc1ccc(S(=O)(=O)N2CCN(Cc3nc4sc(C)c(C)c4c(=O)[nH]3)CC2)cc1	x	-0.16	x	x	x	x	0.0738
CC(C)OC(=O)/C(=C/c1ccc2c(c1)c1ccccc1n2C)NC(=O)c1ccccc1	-0.313	-0.78	5.9	-2.12	40.3	x	x
COc1ccc(NS(=O)(=O)c2cccc(C(=O)NNC(=O)c3cc(C)oc3C)c2)cc1	1.11	0.1	-9.6	0.195	-8.8	1.6	x
O=C1NC(c2ccc3c(c2)OCO3)Oc2ccccc21 (stereo not given)	x	0.02	-2.7	-0.182	-5.2	x	x
CCn1c2ccccc2c2cc(CNCc3ccc(OC)cc3OC)ccc21	-5.11*	-0.04	83.6*	0.408	80.8*	x	0.0459*
COc1ccc(NC(=S)N(CCCN2CCC(C)CC2)Cc2cccs2)cc1Cl	-5.16*	-0.24	15.6	0.306	99.2*	x	0.0553*
CCCCn1c(SCC(=O)Nc2cc(C)on2)nnc1-c1ccco1	3.22*	-0.39	-6.9	-0.467	3.6	-14.3	0.078
CCN(CC)CCOC(=O)c1ccc(NC(=O)c2ccc(Cl)c(S(=O)(=O)N3CCCCCC3)c2)cc1	-0.76	-1.02	40.3	0.34	-3.4	35.7	0.0778
O=C(Nc1cc(S(=O)(=O)N2CCCCC2)ccc1O)c1ccccc1NS(=O)(=O)c1ccc(F)cc1	3.31*	-0.6	-3.9	-0.0863	-8.7	-43.3	0.0892
Cc1ccc(NC(=O)CSc2ccccc2NC(=O)c2ccccc2)cc1Cl	-0.828	0.2	15.4	0.801	-1.8	-71.4	x
Cc1ccccc1NC(=S)N1CCCC1	0.637	0.45	-0.8	-0.963	-3.1	-13.3	x
OC(CNCC1(N2CCCCC2)CCCCC1)COc1ccc(Cl)cc1Cl (stereo not given)	-3.9*	-1.43	21.6	1.29	43.6	x	0.0529*
CC(NC(=O)/C(=C\c1cccc([N+](=O)[O-])c1)NC(=O)c1ccco1)C(=O)O (stereo not given)	-0.96	x	0.8	-0.0319	-9.2	x	x
O=C(O)c1ccccc1C1=Nc2ccc(O)cc2Oc2cc(O)ccc21	x	-0.05	9.1	0.00907	-3.6	44.4	0.0543*
COc1cccc(CC(NC(C)=O)C(=O)NC2CCN(c3c(Cc4ccccc4)c(C)nc4ncnn34)CC2)c1 (stereo not given)	-0.738	-1.02	-8.9	0.000781	-1.6	-11.1	0.0925
O=C(O)Cc1cc(I)c(Oc2ccc(O)c(I)c2)c(I)c1	x	x	-12.2	-3.16	-11.1	9.5	0.119*
SMILES	ROMK mod	Ins promoter up	WT yeast gro inh	KCC2 mod	Lmaj promast	INS promoter inh	ROMK hit retest
CCCNC(=O)NC(=O)c1cnccc1C(F)(F)F	x	0.13	x	-0.0185	x	x	x
c1ccc(CCNc2ncnc3ccccc23)cc1	-3.71*	u	48.0	0.748	42.4	x	0.0756
Cc1ccc([C@@H]2C3COCC=C3C(C#N)=C(N)C2(C#N)C#N)o1 (stereo not given in full)	-4.48*	0.04	25.4	x	17.3	x	0.0461*
CC1SCC(=O)N(CC(=O)Nc2ccc3c(c2)OCCO3)C1=O (stereo not given)	0.63	0.34	-5.6	0.979	8.9	-5.6	x
N#C/C(=C\c1cccs1)C(=O)c1ccccc1Cl	x	0.18	x	-1.15	x	x	0.0517*
CCn1c(SCC(=O)Nc2cc(C)on2)nnc1-c1ccco1	0.408	0.56	-3.0	-0.12	-5.7	14.3	x
Nc1ccc(C(=O)N/N=C/c2ccccc2)cc1	x	-0.27	8.9	-0.139	-6.3	17.6	x
CCOc1ccccc1CN1CCN(CC2=Cc3cc(OC)ccc3OC2)CC1CCO (stereo not given)	x	-0.15	x	-0.261	x	x	0.0674*
O=C(NCc1ccco1)c1nc(-c2ccc(F)cc2)no1	-0.0695	0.85	18.5	0.221	-4.2	20.0	x
N/C(=N\N=C\c1ccco1)SC1CC(=O)N(c2ccc(C(=O)O)cc2)C1=O (stereo not given)	0.255	-0.28	-7.3	1.22	-3.8	x	x
COc1ccc2c(c1)[nH]c1c(=O)n(CCCN3CCOCC3)cnc12	0.395	-0.52	-2.0	0.0067	1.1	28.1	x
COc1ccc(/C=C/C(=O)c2cc(Br)ccc2OC(=O)c2ccco2)cc1OC	2.16	-0.64	65.0*	-0.16	78.6*	-21.4	0.0832
CCOC(=O)CN1Cc2cccc(C(=O)O)c2C1=O	x	-0.12	18.2	0.986	-8.3	x	x
O=C(CCN1C(=O)c2ccccc2C1=O)NC(=S)Nc1ccccc1	x	-0.16	-5.1	0.15	-3.0	x	x
O=C(Nc1ccc2c(c1)OCO2)c1ccc(Br)c(S(=O)(=O)N2CCCC2)c1	-2.88*	x	14.0	-1.41	2.6	-12.5	0.0665*
CCn1c(=S)sc2c(=O)[nH]c(C)nc21	-0.267	-0.03	-1.5	2.56	-4.6	-31.6	x
Cc1ccc2nc(N3CCN(S(=O)(=O)c4ccc5c(c4)OCCO5)CC3)c(C#N)cc2c1	x	-0.3	1.6	x	6.2	5.7	x
CC(=C/c1ccccc1)/C=C1/SC(N2CCOCC2)=NC1=O	x	0.17	6.2	-2.24	-2.6	-60.0	0.0535*
CC(/C=C/c1ccc2c(c1)OCO2)=N/NC(=O)c1ccncc1	0.32	-0.21	x	1.04	x	x	x
CCn1c(C(=O)N2CCC(C(=O)NCCCSC3CCCCC3)CC2)cc2sccc21	x	0.87	44.4	0.231	5.5	x	u
Nc1cccnc1Sc1cccc(Cl)c1	-0.324	-0.47	51.5	1.75	3.7	x	x
CCOC(=O)c1c(C)n(C)c2ccc(OC)c(NC(=O)CCN3CCC(Cc4ccccc4)CC3)c12	x	x	x	-0.469	x	x	0.0626*
COCCNC(=O)c1ccccc1NC(=O)c1ccccc1SC	3.2*	0.35	-0.8	0.557	1.2	-83.3	0.0844
O=C(Cn1nc(Cl)nc1Cl)c1cc2ccccc2oc1=O	-6.55*	0.53	-6.4	x	21.7	x	0.0493*
CCN(CC)C(=O)CN1C(=O)C2(OCC(C)(c3ccccc3)CO2)c2ccccc21 (stereo not given)	-0.866	-0.23	18.2	0.402	4.5	58.8	x
O=C(Cn1nc(C(=O)O)c2ccccc2c1=O)NCc1ccco1	-0.022	0.1	-4.1	0.201	1.4	x	x
O=C1CCCC(O)=C1C(C#Cc1ccccc1)C1=C(O)CCCC1=O	-3.76*	-0.04	2.1	-0.617	8.6	-29.0	0.0626*
Cc1ccc2c(c1)C(=O)C(=O)N2CCCOc1ccccc1	3.58*	x	-3.3	-0.633	27.9	-33.3	0.0744
